Test [1] deals with Death-associated protein kinase 1 (Homo sapiens) (UniProt P53355). As to conditions: at 1 µM.
Test [2] deals with T1, Serine/threonine-protein kinase DCLK2 (Homo sapiens) (UniProt Q8N568).
T1 sequence (whole entry): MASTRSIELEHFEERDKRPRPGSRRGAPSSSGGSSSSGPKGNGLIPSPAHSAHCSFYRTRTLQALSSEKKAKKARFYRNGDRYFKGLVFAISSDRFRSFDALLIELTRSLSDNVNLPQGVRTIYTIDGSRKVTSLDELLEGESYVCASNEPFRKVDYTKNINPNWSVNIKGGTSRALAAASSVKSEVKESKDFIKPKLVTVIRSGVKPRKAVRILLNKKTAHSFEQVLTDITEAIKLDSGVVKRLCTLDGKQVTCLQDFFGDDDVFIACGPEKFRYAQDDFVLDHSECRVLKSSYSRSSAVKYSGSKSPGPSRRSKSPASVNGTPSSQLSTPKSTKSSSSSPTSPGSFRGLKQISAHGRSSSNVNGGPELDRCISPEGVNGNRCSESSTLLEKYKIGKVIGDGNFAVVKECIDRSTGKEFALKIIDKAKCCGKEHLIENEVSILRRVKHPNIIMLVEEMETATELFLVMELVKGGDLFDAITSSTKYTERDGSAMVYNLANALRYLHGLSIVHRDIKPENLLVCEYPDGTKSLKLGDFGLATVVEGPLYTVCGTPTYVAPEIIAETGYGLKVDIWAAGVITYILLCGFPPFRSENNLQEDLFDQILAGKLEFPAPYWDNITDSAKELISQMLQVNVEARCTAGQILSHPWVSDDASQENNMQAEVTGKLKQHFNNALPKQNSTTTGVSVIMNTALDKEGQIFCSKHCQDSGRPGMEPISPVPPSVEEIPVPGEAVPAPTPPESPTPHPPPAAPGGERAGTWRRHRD
As to conditions: at 0.1 µM.

Test [3] addresses T1, Serine/threonine-protein kinase DCLK2 (Homo sapiens). As to conditions: at 1 µM.
Test [4] deals with MAP kinase-activated protein kinase 2 (Homo sapiens) (UniProt P49137). To be noted: at 0.1 µM.
Test [5] shares this target. To be noted: at 1 µM.
For test [6], the target named is MAP kinase-activated protein kinase 3 (Homo sapiens) (UniProt Q16644). As to conditions: at 0.1 µM.
Test [7] shares this target. To be noted: at 1 µM.
Test [8] has as its target Serine/threonine-protein kinase MARK1 (Homo sapiens) (UniProt Q9P0L2). To be noted: at 0.1 µM.
The target is the same in test [9]. As to conditions: at 1 µM.
The target in test [10] is MAP/microtubule affinity-regulating kinase 3 (Homo sapiens) (UniProt P27448). As to conditions: at 0.1 µM.
The target is the same in test [11]. As to conditions: at 1 µM.
The target in test [12] is T2, MAP/microtubule affinity-regulating kinase 4 (Homo sapiens) (UniProt Q96L34).
T2 sequence (whole entry): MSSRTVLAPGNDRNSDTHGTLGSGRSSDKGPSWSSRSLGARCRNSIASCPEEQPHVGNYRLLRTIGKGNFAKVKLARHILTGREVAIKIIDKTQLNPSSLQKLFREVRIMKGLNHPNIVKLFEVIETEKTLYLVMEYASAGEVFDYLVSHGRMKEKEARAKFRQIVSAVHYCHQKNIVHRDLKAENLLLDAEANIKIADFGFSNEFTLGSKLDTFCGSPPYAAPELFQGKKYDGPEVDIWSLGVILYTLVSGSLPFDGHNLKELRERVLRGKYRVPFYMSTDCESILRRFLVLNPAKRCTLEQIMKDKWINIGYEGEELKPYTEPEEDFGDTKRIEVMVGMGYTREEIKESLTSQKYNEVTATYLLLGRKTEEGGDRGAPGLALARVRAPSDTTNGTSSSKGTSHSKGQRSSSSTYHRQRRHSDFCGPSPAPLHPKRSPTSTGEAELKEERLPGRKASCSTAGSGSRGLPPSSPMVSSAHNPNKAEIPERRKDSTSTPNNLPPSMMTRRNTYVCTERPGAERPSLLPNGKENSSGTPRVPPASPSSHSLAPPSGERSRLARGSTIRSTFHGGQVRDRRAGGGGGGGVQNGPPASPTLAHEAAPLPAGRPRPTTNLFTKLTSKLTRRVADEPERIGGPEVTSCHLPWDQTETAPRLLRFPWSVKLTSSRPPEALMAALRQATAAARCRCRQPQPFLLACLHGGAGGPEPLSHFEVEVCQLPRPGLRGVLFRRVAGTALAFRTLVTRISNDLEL
As to conditions: at 0.1 µM.

Test [13] concerns the target T2, MAP/microtubule affinity-regulating kinase 4 (Homo sapiens). As to conditions: at 1 µM.
In test [14] the target is Maternal embryonic leucine zipper kinase (Homo sapiens) (UniProt Q14680). As to conditions: at 0.1 µM.
For test [15] the target is unchanged. As to conditions: at 1 µM.
Test [16] has as its target MAP kinase-interacting serine/threonine-protein kinase 1 (Homo sapiens) (UniProt Q9BUB5). As to conditions: at 0.1 µM.
Test [17] shares this target. As to conditions: at 1 µM.
For test [18], the target named is MAP kinase-interacting serine/threonine-protein kinase 2 (Homo sapiens) (UniProt Q9HBH9). To be noted: at 0.1 µM.
Test [19] has the same target. To be noted: at 1 µM.
The target of test [20] is Serine/threonine-protein kinase MARK2 (Homo sapiens) (UniProt Q7KZI7). As to conditions: at 0.1 µM.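 Further: mean percent inhibition of PAR-1Balpha kinase activity, reported from the GSK PKIS screen.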
Sequence of Serine/threonine-protein kinase MARK2 (Homo sapiens) (Q7KZI7 whole entry): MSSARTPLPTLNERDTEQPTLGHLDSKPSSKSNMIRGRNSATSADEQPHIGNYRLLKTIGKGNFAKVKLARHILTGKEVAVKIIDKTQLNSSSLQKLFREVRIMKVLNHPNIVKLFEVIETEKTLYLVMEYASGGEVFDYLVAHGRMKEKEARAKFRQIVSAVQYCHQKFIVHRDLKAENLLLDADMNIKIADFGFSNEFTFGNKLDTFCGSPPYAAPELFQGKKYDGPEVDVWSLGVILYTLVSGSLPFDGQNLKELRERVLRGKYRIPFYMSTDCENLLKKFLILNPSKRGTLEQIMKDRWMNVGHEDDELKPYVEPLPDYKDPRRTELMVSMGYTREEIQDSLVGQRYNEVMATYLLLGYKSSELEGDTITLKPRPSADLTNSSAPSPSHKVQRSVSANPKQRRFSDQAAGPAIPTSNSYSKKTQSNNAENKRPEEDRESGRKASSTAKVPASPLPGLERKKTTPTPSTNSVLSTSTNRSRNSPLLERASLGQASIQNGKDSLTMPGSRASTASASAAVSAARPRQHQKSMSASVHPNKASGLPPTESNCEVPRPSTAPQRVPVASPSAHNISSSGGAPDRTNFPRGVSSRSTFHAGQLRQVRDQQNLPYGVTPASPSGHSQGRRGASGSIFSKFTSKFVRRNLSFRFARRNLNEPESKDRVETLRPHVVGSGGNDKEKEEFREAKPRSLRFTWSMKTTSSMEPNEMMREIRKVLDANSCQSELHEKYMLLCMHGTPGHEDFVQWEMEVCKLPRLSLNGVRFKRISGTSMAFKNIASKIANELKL

Sequence of MAP kinase-activated protein kinase 2 (Homo sapiens) (P49137 whole entry, looked up): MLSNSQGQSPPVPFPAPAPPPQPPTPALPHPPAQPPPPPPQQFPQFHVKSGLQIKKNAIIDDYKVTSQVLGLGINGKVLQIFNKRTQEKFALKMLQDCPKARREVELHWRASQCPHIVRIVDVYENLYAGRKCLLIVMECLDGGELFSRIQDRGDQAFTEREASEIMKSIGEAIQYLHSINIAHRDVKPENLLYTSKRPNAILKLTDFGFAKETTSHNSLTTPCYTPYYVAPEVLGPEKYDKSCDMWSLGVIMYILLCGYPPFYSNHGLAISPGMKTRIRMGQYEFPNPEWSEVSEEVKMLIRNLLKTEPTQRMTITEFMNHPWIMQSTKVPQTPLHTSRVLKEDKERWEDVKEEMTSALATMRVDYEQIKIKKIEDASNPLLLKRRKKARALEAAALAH
Sequence of Serine/threonine-protein kinase MARK1 (Homo sapiens) (Q9P0L2 whole entry, looked up): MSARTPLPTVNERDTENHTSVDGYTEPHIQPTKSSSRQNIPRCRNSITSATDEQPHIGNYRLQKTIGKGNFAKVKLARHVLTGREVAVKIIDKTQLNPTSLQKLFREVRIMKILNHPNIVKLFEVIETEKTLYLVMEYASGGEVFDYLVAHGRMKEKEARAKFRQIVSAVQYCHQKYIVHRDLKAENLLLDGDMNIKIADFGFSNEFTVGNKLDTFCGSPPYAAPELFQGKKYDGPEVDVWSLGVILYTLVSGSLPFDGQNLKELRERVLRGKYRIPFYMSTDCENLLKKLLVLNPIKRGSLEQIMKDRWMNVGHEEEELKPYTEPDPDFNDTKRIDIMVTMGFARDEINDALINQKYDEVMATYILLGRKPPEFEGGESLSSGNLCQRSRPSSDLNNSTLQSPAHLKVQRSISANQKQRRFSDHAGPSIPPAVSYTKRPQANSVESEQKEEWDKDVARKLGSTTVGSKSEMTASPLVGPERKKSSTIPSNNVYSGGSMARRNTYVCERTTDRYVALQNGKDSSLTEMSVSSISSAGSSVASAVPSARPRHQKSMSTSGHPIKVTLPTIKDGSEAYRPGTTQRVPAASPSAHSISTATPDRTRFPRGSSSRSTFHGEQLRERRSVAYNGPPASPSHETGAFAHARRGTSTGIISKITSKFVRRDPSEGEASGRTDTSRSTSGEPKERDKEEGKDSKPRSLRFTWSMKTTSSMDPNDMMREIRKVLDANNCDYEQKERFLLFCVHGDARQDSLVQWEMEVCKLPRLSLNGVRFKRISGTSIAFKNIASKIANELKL
Sequence of MAP/microtubule affinity-regulating kinase 3 (Homo sapiens) (P27448 whole entry, looked up): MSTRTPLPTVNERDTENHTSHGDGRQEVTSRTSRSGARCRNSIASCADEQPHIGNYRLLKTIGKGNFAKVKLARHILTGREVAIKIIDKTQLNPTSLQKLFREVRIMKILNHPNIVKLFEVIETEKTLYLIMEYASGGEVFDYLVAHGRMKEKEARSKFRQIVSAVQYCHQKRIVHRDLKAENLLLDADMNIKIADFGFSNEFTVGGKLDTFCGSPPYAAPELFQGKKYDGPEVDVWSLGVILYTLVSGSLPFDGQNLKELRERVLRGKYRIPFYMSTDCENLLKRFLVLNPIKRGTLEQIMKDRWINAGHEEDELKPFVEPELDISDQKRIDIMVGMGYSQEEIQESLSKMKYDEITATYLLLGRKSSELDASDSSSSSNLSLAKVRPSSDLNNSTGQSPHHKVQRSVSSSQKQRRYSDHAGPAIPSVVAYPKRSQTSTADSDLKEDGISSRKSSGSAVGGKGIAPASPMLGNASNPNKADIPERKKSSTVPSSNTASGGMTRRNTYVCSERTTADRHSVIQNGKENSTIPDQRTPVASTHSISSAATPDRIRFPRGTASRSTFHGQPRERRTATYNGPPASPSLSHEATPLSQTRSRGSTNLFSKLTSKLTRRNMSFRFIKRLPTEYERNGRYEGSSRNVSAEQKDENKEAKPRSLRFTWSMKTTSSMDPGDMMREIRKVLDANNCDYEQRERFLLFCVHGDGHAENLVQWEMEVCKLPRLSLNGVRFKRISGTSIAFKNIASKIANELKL
Sequence of MAP kinase-activated protein kinase 3 (Homo sapiens) (Q16644 whole entry, looked up): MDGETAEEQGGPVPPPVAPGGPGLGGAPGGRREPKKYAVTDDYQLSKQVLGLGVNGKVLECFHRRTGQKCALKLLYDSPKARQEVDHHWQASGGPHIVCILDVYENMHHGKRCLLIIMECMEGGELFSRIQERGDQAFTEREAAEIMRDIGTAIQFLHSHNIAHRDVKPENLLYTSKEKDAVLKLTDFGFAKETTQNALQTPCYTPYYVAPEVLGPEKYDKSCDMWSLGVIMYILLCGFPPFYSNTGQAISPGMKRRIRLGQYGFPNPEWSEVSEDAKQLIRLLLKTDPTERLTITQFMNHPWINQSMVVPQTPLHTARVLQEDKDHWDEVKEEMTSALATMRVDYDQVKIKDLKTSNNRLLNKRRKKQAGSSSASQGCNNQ
Sequence of Death-associated protein kinase 1 (Homo sapiens) (P53355 whole entry, looked up): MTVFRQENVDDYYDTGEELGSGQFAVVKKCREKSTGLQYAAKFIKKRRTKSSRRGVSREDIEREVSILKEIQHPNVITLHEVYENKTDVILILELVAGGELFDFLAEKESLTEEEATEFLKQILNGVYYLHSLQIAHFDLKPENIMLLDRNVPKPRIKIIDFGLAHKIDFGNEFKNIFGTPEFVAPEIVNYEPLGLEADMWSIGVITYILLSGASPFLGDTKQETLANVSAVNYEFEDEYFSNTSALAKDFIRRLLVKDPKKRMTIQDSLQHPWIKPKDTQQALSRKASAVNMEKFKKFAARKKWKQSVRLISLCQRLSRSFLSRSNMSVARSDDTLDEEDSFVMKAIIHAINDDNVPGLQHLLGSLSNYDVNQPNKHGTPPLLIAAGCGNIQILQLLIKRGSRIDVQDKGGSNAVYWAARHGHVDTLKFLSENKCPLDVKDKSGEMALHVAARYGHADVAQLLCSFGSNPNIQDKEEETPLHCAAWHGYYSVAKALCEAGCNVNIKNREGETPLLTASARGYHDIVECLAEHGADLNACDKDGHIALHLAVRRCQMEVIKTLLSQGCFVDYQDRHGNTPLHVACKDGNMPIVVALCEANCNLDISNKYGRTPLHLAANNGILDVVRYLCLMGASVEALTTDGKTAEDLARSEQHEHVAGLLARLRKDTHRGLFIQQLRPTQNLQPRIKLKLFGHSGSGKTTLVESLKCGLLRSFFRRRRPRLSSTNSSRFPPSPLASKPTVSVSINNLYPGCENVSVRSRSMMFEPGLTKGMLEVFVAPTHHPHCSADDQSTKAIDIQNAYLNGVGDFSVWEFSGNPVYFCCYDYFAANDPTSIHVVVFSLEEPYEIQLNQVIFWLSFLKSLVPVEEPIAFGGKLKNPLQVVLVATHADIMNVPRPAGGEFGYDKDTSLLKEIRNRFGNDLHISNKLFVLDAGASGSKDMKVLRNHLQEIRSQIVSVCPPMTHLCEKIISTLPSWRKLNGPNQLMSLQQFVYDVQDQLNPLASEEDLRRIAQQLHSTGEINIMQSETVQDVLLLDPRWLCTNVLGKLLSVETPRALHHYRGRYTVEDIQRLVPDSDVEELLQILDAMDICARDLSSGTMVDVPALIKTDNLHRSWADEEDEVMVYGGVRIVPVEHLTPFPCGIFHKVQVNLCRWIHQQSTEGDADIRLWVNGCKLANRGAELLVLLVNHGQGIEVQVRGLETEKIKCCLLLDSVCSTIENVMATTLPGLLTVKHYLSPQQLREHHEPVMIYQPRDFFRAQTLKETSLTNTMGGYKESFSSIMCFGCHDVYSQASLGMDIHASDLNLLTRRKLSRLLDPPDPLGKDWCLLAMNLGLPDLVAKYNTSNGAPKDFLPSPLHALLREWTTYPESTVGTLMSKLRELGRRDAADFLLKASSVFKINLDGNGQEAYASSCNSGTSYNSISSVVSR
Sequence of MAP kinase-interacting serine/threonine-protein kinase 1 (Homo sapiens) (Q9BUB5 whole entry, looked up): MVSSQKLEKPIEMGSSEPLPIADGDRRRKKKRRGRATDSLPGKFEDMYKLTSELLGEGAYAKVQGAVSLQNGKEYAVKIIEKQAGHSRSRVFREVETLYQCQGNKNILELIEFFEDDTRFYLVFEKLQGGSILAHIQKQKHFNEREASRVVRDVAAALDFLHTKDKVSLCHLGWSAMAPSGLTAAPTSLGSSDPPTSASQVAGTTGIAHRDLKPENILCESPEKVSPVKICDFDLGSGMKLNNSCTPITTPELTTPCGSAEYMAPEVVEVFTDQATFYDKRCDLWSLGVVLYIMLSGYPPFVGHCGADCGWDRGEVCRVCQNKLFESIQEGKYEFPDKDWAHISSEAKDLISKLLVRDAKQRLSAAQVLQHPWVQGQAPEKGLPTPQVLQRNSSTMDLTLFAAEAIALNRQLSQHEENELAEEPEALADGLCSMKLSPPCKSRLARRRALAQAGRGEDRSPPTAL

Regarding `Cc1nnc(-c2cccc(-c3ccc(C(=O)NCC4CC4)cc3)c2)o1`, the inhibition (commonly the change of the read-out against control, counted positive when it falls) in [1] was 6.03%; in test [2], 1.25%; in test [3], 4.29%; in [4] it was 2.92%; in test [5], 2.7%; in test [6], 5.72%. For the same compound, the inhibition came out at 6.73% in test [7]; 4.06% in test [8]; 6.5% in test [9]; 4.12% in test [10]; 7.47% in test [11]; 1.79% in test [12]. Besides, the inhibition was 2.85% in test [13]; 0.44% in test [14]; 6.34% in test [15]; 4.66% in test [16]; 6.32% in [17]; 2.35% in test [18]. In addition, the inhibition is 6.05% in [19] and 0.64% in test [20].
For `O=C(Nc1n[nH]c2nnc(-c3cccnc3)cc12)C1CC1`, the inhibition in test [1] was -2.01%; in test [2] it was -0.69%; in test [3], -0.41%; in test [4], -0.72%; in test [5], -0.2%; in test [6] it was 0.08%. In addition, the inhibition in [7] was -0.37%; in test [8], -0.14%; in test [9] it was 0.29%; in [10], 0.23%; in [11] it was 1.25%; in test [12], 0.54%. Further, the inhibition in test [13] is 0.56%; in [14], -0.51%; in test [15], 1.48%; in test [16], 0.68%; in test [17], -0.29%; in [18], 0.77%. Also, the results for the inhibition in test [19] and in [20] were 2.11% and 0.83%, respectively.
As for `CS(=O)(=O)Nc1ccc(-c2ccc3c(NC(=O)C4CC4)n[nH]c3c2)cc1`, the inhibition in [1] was 4.64%; in test [2] it was 1.42%; in test [3], 1.42%; in test [4] it was 1.53%; in test [5] it was 1.14%; in test [6], 3.27%. The inhibition amounted to 3.44% in test [7]; 2.32% in test [8]; 2.73% in [9]; 3.47% in test [10]; 0.81% in test [11]; 2.19% in test [12]. Besides, the inhibition in [13] was 2.82%; in [14], 2.17%; in test [15], 3.47%; in [16], 2.36%; in [17], 2.11%; in [18], 1.69%. Further, the inhibition is 1.32% in test [19] and -0.79% in [20].
For the compound `COc1c(C(N)=O)cc(-c2ccc(Cl)cc2)cc1-c1ccc(S(N)(=O)=O)cc1`, the inhibition in [1] is 0.56%; in [2], -5.08%; in [3] it was 2.52%; in [4], 2.42%; in test [5], 3.46%; in test [6] it was 5.57%. For the same compound, the inhibition was 8.63% in test [7]; 0.41% in test [8]; 1.61% in [9]; -0.24% in test [10]; 2.07% in test [11]; 0.45% in test [12]. Besides, the inhibition was 1.37% in [13]; 6.28% in test [14]; 14.6% in test [15]; 3.66% in test [16]; 11.2% in [17]; 2.02% in [18]. Besides, the inhibition in [19] came out at 5.44%; in [20], 1.8%.
Turning to `NS(=O)(=O)c1cccc(N/C=C2\C(=O)Nc3ccccc32)c1`, the inhibition in test [1] is 12.5%; in test [2], 0.84%; in test [3] it was 2.32%; in test [4], 4.22%; in test [5], 4.45%; in test [6], 11.3%. For the same compound, the inhibition in test [7] is 12.1%; in test [8], 6.31%; in test [9], 24.4%; in test [10], 5.23%; in test [11], 17%; in test [12], 4.17%. Further, the inhibition in [13] was determined as 15.5%; in test [14], 5.46%; in test [15] it was 19%; in test [16], 2.36%; in test [17], 4.02%; in test [18], 1.04%. Besides, the inhibition turned out to be 2.05% in test [19] and 2.99% in [20].
On to `O=C1Nc2ccccc2/C1=C1\CCc2cc(O)ccc21`, for which the inhibition is -2.93% in test [1]; 2.55% in [2]; 0.84% in test [3]; -0.94% in test [4]; -0.15% in [5]; -1.04% in [6]. The inhibition is -1.15% in [7]; 8.64% in test [8]; 33.8% in test [9]; 7.19% in test [10]; 40.1% in [11]; 7.29% in [12]. In addition, the inhibition in test [13] stood at 33.1%; in [14], 11.1%; in [15], 56.8%; in test [16] it was 3.12%; in [17] it was 7.84%; in [18], 2.73%. Besides, the inhibition in [19] turned out to be 15.9%; in test [20], 5.04%.
Turning to `CN(C)CCNC(=O)Nc1ccc(N(C)c2ccnc(Nc3ccc(CS(C)(=O)=O)cc3)n2)cc1`, the inhibition in test [1] turned out to be 4.89%; in test [2], 2.39%; in test [3] it was 1.2%; in test [4] it was 1.53%; in [5], 1.45%; in [6], 2.22%. Moreover, the inhibition in [7] came to 2.99%; in test [8] it was 4.47%; in [9], 9.32%; in [10], 6.51%; in test [11], 6.62%; in test [12], 1.9%. Also, the inhibition in test [13] came to 8.9%; in [14] it was 4.26%; in [15] it was 16.1%; in test [16] it was 1.51%; in test [17] it was 3.79%; in test [18], 0.95%. Further, the inhibition in [19] worked out at 5.14%; in test [20] it was 2.5%.

These data come from ChEMBL document CHEMBL1961873, “Compounds: GSK PKIS; Assays: Nanosyn kinase panel” (2012).
